Source: PubChem BioAssay AID1159580 (chemical genetic matrix, 2015)
Where “and” joins values, the source holds several entries; their conditions need not be identical. Equal entries are not always repeated. The whole screen tested about 5,500 compounds, of which about 2,000 (36%) were called active. Inconclusive results (about 18%) are left out. No stated cut-off is given here; in the data, active means normalized growth mostly below about 0.91 (no sharp cut-off); inconclusive means no clear call, values can overlap the other calls; inactive means mostly above about 0.92. The list shows a part of the results.

Assay: chemical genetic growth profiling, strain panel (AID 1159580);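 further: tested at 20 µM; growth read once vehicle control cultures reached saturation at 30 °C; 1 = growth at the plate median or of vehicle wells; lower values mean less growth of the strain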
Conditions: S. cerevisiae deletion strains, growth OD

Measured: normalized growth

CCCCC1C(=O)N(c2ccccc2)N(c2ccc(O)cc2)C1=O (stereo not given)
inactive: locus YAL021C, strain ccr4, active compounds read low 1.02 | locus YAL026C, strain drs2, active compounds read low 0.998 | locus YAL030W, strain snc1, active compounds read low 1 | locus YBL061C, strain skt5, active compounds read low 0.999 | locus YBR009C, strain hhf1, active compounds read low 0.998 | locus YBR021W, strain FUR4, active compounds read low 0.995 | locus YBR023C, strain chs3, active compounds read low 1 | locus YBR171W, strain sec66, active compounds read low 1.01 | locus YBR229C, strain ROT2, active compounds read low 0.953 | locus YBR231C, strain swc5, active compounds read low 1 | locus YBR279W, strain paf1, active compounds read low 0.993 | locus YCL011C, strain gbp2, active compounds read low 1.01 | locus YCL016C, strain dcc1, active compounds read low 1.01 | locus YCL029C, strain bik1, active compounds read low 0.969 | locus YCL061C, strain MRC1, active compounds read low 1.01 | locus YCL069W, strain vba3, active compounds read low 1 | locus YCR088W, strain abp1, active compounds read low 1.01 | locus YDL005C, strain med2, active compounds read low 0.995 | locus YDL035C, strain GPR1, active compounds read low 0.972 | locus YDL040C, strain nat1, active compounds read low 0.997 | locus YDL074C, strain BRE1, active compounds read low 0.947 | locus YDL101C, strain DUN1, active compounds read low 0.98 | locus YDL134C, strain PPH21, active compounds read low 0.999 | locus YDL185W, strain tfp1, active compounds read low 0.974 | locus YDL192W, strain arf1, active compounds read low 0.984 | locus YDR001C, strain nth1, active compounds read low 0.995 | locus YDR069C, strain doa4, active compounds read low 0.988 | locus YDR101C, strain arx1, active compounds read low 1.01 | locus YDR137W, strain rgp1, active compounds read low 0.98 | locus YDR150W, strain NUM1, active compounds read low 0.979 | locus YDR159W, strain sac3, active compounds read low 1 | locus YDR162C, strain NBP2, active compounds read low 0.99 | locus YDR195W, strain ref2 0.987 | locus YDR297W, strain sur2, active compounds read low 1.01 | locus YDR318W, strain mcm21, active compounds read low 0.994 | locus YDR334W, strain swr1, active compounds read low 1.01 | locus YDR335W, strain msn5, active compounds read low 1.01 | locus YDR388W, active compounds read low 0.998 | locus YDR392W, strain spt3, active compounds read low 1.01 | locus YDR502C, strain sam2, active compounds read low 0.99 | locus YEL003W, strain gim4, active compounds read low 0.998 | locus YEL037C, strain rad23, active compounds read low 1 | locus YEL061C, strain CIN8 (second series), active compounds read low 1 | locus YEL061C, strain CIN8, active compounds read low 0.987 | locus YER015W, strain faa2, active compounds read low 0.996 | locus YER016W, strain bim1, active compounds read low 0.998 | locus YER110C, active compounds read low 0.965 | locus YER111C, strain swi4, active compounds read low 1 | locus YER155C, strain BEM2 (second series), active compounds read low 1.04 | locus YER155C, strain BEM2, active compounds read low 0.997 | locus YER167W, strain BCK2, active compounds read low 0.987 | locus YFR010W, strain ubp6, active compounds read low 1.01 | locus YGL078C, strain dbp3, active compounds read low 0.995 | locus YGL086W, strain mad1, active compounds read low 0.963 | locus YGL167C, strain pmr1, active compounds read low 1 | locus YGL173C, strain kem1, active compounds read low 0.983 | locus YGL227W, strain vid30, active compounds read low 1.01 | locus YGL240W, strain doc1, active compounds read low 1 | locus YGL248W, strain PDE1, active compounds read low 0.97 | locus YGL253W, strain hxk2, active compounds read low 1.01 | locus YGR135W, strain pre9, active compounds read low 0.988 | locus YGR229C, strain SMI1, active compounds read low 0.992 | locus YGR252W, strain gcn5, active compounds read low 0.893 | locus YHR013C, strain ard1, active compounds read low 1 | locus YHR027C, strain rpn1, active compounds read low 0.999 | locus YHR030C, strain SLT2, active compounds read low 0.999 and 0.974 | locus YHR079C, strain IRE1 (second series), active compounds read low 0.997 | locus YHR079C, strain IRE1, active compounds read low 0.973 | locus YHR094C, strain hxt1, active compounds read low 0.993 | locus YHR129C, strain ARP1, active compounds read low 0.982 | locus YHR142W, strain chs7, active compounds read low 1.01 | locus YHR200W, strain rpn10, active compounds read low 0.988 | locus YIL066C, strain RNR3, active compounds read low 0.976 | locus YIL073C, strain SPO22, active compounds read low 1.01 | locus YIL125W, strain kgd1, active compounds read low 0.985 | locus YIR030C, strain dcg1, active compounds read low 0.983 | locus YJL092W, strain hpr5, active compounds read low 1.01 | locus YJL095W, strain BCK1 (second series), active compounds read low 1.01 | locus YJL095W, strain BCK1, active compounds read low 1 and 0.992 | locus YJL115W, strain asf1, active compounds read low 1.01 | locus YJL129C, strain trk1, active compounds read low 0.997 | locus YJL134W, strain LCB3, active compounds read low 0.988 | locus YJL154C, strain vps35, active compounds read low 1 | locus YJL164C, strain tpk1, active compounds read low 0.994 | locus YJL166W, strain qcr8, active compounds read low 1.01 | locus YJL168C, strain set2, active compounds read low 0.994 | locus YJL187C, strain SWE1 (second series), active compounds read low 0.98 | locus YJL187C, strain SWE1, active compounds read low 1 | locus YJR043C, strain POL32, active compounds read low 0.999 | locus YJR066W, strain TOR1, active compounds read low 0.93
